The values below come from PubChem BioAssay (Tox21).

Unmarked numbers belong to inactive results. Inconclusive results are not listed. Active and inactive are the calls of the source. Unless noted, calls come from the whole dose curve; as a rule, active = well fitted curve in the direction sought with a large enough effect in the repeat runs; inconclusive = weak or mixed curves; inactive = no such curve, though single readings can be large; an effect the other way counts as inactive or inconclusive.

Assay [1] is described as follows: qHTS assay to identify small molecule agonists of the TGF-beta/Smad signaling pathway - cell viability counter screen (AID 1346829). Note: top concentration of the series differs between compounds; nearly all actives have a fitted effect of over 45% in size. The procedure, abridged:
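Same-well cytotoxicity: CellTiter-Glo added after the 2 hr room-temperature beta-lactamase substrate step, luminescence measured 30 min later; cells had 5 hr of compound at 37 C.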
For orientation: Quantitative high-throughput screening tests each substance at several concentrations.

Assay [2] in a line: qHTS assay to identify small molecule agonists of the TGF-beta/Smad signaling pathway (AID 1346859; active = well fitted activation curve with a large enough effect in the signal ratio in the repeat runs, not every such curve was filed as active; the % refers to the signal ratio; note: series mostly up to about 77 µM). The method in brief: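 After overnight seeding, SBE-bla HEK 293T cells are dosed with compounds in DMSO and kept 5 hr at 37 C, 5% CO2. LiveBLAzer-type FRET substrate is then applied for 2 hr at room temperature.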
Assay [3] concerns the target Thyrotropin-releasing hormone receptor (Homo sapiens) (UniProt P34981). Kind of assay: qHTS assay to identify small molecule antagonists of the thyrotropin-releasing hormone receptor (TRHR) signaling pathway (AID 1346877; active = well fitted inhibition curve with a large enough effect in the repeat runs, not every such curve was filed as active; note: series mostly up to about 51 µM). The method in brief:
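Overnight-plated (18 h, 37 °C) HEK293 cells expressing TRHR were dye-loaded 2 h, treated with compound, then stimulated with TRH at 1 nM final. Fluorescence intensity was captured every second for 3 min.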

Assay [4] shares this target. Kind of assay: qHTS assay to identify small molecule agonists of the thyrotropin-releasing hormone receptor (TRHR) signaling pathway (AID 1346891; calls by dose curve;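 note: HEK293 cells expressing TRHR with calcium dye readout; series mostly up to about 58 µM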). The method in brief:
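Compounds were tested as agonists at 15 concentrations, in triplicate, on TRHR-Hek293 cells; calcium-sensitive dye fluorescence was recorded for 3 min following addition.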

Assay [5] in a line: Caspase-3/7 induction in HepG2 cells by small molecules, qHTS assay (AID 1346978). Note: nearly all actives have a fitted effect of over 15% in size. The procedure, abridged: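 Wild-type HepG2 cells (2,000/well) were settled 5 h at 37 C, 5% CO2, then exposed to compounds in DMSO for 17 h. Caspase-3/7 activity was read by luminescence 30 min after adding Caspase-Glo 3/7 reagent at room temperature.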
The nature of assay [6]: Caspase-3/7 induction in CHO-K1 cells by small molecules, qHTS cell viability counter screen (AID 1346979). Note: nearly all actives have a fitted effect of over 35% in size. The procedure, abridged: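 Viability readout by fluorescence (CellTiter-Fluor) on wild-type CHO-K1 cells exposed for 16hr at 37C and 5% CO2 to compounds delivered in DMSO; reagent incubated 1hr before reading.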
A short description of assay [7]: Caspase-3/7 induction in HepG2 cells by small molecules, qHTS cell viability counter screen (AID 1346981). Note: series mostly up to about 92 µM; nearly all actives have a fitted effect of over 30% in size. The method in brief: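 Treatment of HepG2 cells with DMSO-delivered compounds ran 16 hr at 37 C following a 5-hr pre-incubation of 2,000 cells/well. CellTiter-Fluor fluorescence, read after 1 hr, served as the viability measure in a qHTS format.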
The target in assay [8] is Nuclear receptor subfamily 1 group I member 2 (Homo sapiens) (UniProt O75469). Kind of assay: Human pregnane X receptor (PXR) small molecule agonists, qHTS assay (AID 1346982). Note: nearly all actives have a fitted effect of over 35% in size. Note: potency is the fitted concentration of half-maximal effect. The procedure, abridged: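 Stable HepG2 line reporting PXR-mediated CYP3A4 expression via luciferase. Treatment: 24 hr with compounds in DMSO at 37 C. Detection: ONE-Glo luminescence.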
The target of assay [9] is Cytochrome P450 1A2 (Homo sapiens) (UniProt P05177). Kind of assay: Cytochrome P450 Family 1 Subfamily A Member 2 (CYP1A2) small molecule antagonists: luciferase reporter qHTS assay (AID 1671199). Note: nearly all actives have a fitted effect of over 50% in size. Note: potency is the fitted concentration of half-maximal effect. The method in brief:
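Read-out is luminescence from luciferin detection reagent (20 min) proportional to CYP1A2 activity; compounds in DMSO preincubated 10 min with enzyme and proluciferin substrate, then NADPH regeneration solution, 1 h, room temperature.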
(In general: A reporter such as luciferase makes a cellular process visible.)

The target in assay [10] is Voltage-gated inwardly rectifying potassium channel KCNH2 (Homo sapiens) (UniProt Q12809). Nature of the assay: Human Ether-a-go-go-Related Gene (hERG) channel small molecule antagonists: fluorescence cell-based qHTS assay (AID 1671200).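 Note: hERG-expressing U2OS cells given a thallium stimulus after FluxOR II dye loading; series mostly up to about 77 µM; nearly all actives have a fitted effect of over 50% in size.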 The method in brief: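 Thallium served as the potassium surrogate; its influx into dye-loaded U2OS cells carrying the channel was measured by fluorescence over 2 min.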

The target of assay [11] is Cytochrome P450 3A4 (Homo sapiens) (UniProt P08684). Nature of the assay: Cytochrome P450 Family 3 Subfamily A Member 4 (CYP3A4) small molecule antagonists: luciferase reporter qHTS assay (AID 1671201). Note: nearly all actives have a fitted effect of over 50% in size. Note: potency is the fitted concentration of half-maximal effect. The method in brief:
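Relative luminescence units after 20 min with luciferin detection reagent served as read-out. Beforehand, CYP3A4 turned over a proluciferin substrate for 1 h at room temperature with NADPH regeneration, following 10 min compound preincubation.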

In assay [12] the target is Cytochrome P450 2D6 (Homo sapiens) (UniProt P10635). Nature of the assay: Cytochrome P450 Family 2 Subfamily D Member 6 (CYP2D6) small molecule antagonists: luciferase reporter qHTS assay (AID 1671196). Note: nearly all actives have a fitted effect of over 50% in size. Note: potency is the fitted concentration of half-maximal effect. The procedure, abridged: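 Chemicals tested for interference with CYP2D6 activity; proluciferin substrate, NADPH regeneration, 1 h at room temperature, luminescent detection.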

A short description of assay [13]: Caspase-3/7 induction in CHO-K1 cells by small molecules, qHTS assay (AID 1346980). Note: nearly all actives have a fitted effect of over 15% in size. The procedure, abridged: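 Wild-type cells were seeded at 1,500 per well and settled 5 hr at 37 C, 5% CO2, then exposed to DMSO-dissolved compounds for 17 hr. Caspase-Glo 3/7 reagent was added, and luminescence was read after 30min at room temperature.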
The target of assay [14] is Nuclear receptor subfamily 1 group I member 2 (Rattus norvegicus) (UniProt Q9R1A7). Kind of assay: Rat pregnane X receptor (rPXR) activation by small molecules, qHTS assay (AID 1346983). Note: nearly all actives have a fitted effect of over 20% in size. The settings on record: rPXR luciferase reporter cells, One-Glo luminescence, 24 h; active compounds read high. The procedure, abridged: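 Cell-based rPXR luciferase reporter assay, 2,000 cells per well, rested 5hr at 37 C before compound addition in DMSO, then 24 hr at 37 C. One-Glo reagent was added and luminescence read after 30 min at room temperature.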

The target in assay [15] is Nuclear receptor subfamily 1 group I member 2 (Homo sapiens) (UniProt O75469). Nature of the assay: CYP3A4 induction through human pregnane X receptor (PXR) by small molecules, qHTS assay (AID 1346984). Note: nearly all actives have a fitted effect of over 40% in size. The procedure, abridged:
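After 24 h at 37C with compound, DPX-2 cells (HepG2, co-transfected PXR response element and CYP3A4 promoter-luciferase) got 3uM final P450-Glo Luciferin-IPA for 3 h; One-Glo luminescence followed.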

The target is the same in assay [16]. Nature of the assay: Human pregnane X receptor (PXR) activation by small molecules, qHTS assay (AID 1346985). Note: nearly all actives have a fitted effect of over 40% in size. The method in brief: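 DPX-2 cells (HepG2 co-transfected with a PXR response element and a CYP3A4-promoter luciferase construct) were seeded at 2,000 per well, rested 5 hr at 37C, then exposed to DMSO-dissolved compounds for 24 hr. Activation was read as luciferase luminescence.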

Assay [17] deals with Cytochrome P450 2C19 (Homo sapiens) (UniProt P33261). Nature of the assay: Cytochrome P450 Family 2 Subfamily C Member 19 (CYP2C19) small molecule antagonists: luciferase reporter qHTS assay (AID 1671197). Note: nearly all actives have a fitted effect of over 65% in size. Note: potency is the fitted concentration of half-maximal effect. The method in brief: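 Quantitative high-throughput screen of the Tox21 library using CYP2C19 with proluciferin substrate. Reaction: NADPH regeneration, 37C, 1 h, after 10 min compound preincubation at room temperature. Readout: luminescence.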

Assay [18] deals with Cytochrome P450 2C9 (Homo sapiens) (UniProt P11712). Nature of the assay: Cytochrome P450 Family 2 Subfamily C Member 9 (CYP2C9) small molecule antagonists: luciferase reporter qHTS assay (AID 1671198). Note: nearly all actives have a fitted effect of over 50% in size. Note: potency is the fitted concentration of half-maximal effect. The method in brief:
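CYP2C9 activity was measured with a P450-Glo proluciferin substrate. Enzyme–substrate mix was held with compound for 10 min at room temperature, then NADPH regeneration solution was added for 1 h at 37C. Luciferin product was read as luminescence.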

Assay [19] can be described thus: Human pregnane X receptor (PXR) small molecule agonists, qHTS cell viability counter screen (AID 1346977). Note: nearly all actives have a fitted effect of over 50% in size. The procedure, abridged: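 Viability counter screen: CellTiter-Fluor signal in PXR-Luc HepG2 cells, 24hr compound exposure, 37C, 5% CO2.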
% is set by controls: 0 for no effect and ±100 for the full control effect.

Chain of Cytochrome P450 3A4 (Homo sapiens) (P08684 whole entry, looked up): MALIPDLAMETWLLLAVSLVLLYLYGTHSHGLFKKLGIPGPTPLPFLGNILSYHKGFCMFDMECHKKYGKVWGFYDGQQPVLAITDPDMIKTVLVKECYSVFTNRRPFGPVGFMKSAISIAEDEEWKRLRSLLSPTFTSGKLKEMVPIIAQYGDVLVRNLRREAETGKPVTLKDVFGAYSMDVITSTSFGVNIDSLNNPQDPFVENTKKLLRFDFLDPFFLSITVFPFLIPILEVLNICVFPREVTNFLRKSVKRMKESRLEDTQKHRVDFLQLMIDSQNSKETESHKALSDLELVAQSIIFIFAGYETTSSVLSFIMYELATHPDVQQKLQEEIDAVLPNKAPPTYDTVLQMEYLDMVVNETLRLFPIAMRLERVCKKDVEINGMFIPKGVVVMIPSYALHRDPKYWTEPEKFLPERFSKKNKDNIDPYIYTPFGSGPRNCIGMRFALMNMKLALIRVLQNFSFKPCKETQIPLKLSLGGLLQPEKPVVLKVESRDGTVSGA
Chain of Cytochrome P450 2C9 (Homo sapiens) (P11712 whole entry, looked up): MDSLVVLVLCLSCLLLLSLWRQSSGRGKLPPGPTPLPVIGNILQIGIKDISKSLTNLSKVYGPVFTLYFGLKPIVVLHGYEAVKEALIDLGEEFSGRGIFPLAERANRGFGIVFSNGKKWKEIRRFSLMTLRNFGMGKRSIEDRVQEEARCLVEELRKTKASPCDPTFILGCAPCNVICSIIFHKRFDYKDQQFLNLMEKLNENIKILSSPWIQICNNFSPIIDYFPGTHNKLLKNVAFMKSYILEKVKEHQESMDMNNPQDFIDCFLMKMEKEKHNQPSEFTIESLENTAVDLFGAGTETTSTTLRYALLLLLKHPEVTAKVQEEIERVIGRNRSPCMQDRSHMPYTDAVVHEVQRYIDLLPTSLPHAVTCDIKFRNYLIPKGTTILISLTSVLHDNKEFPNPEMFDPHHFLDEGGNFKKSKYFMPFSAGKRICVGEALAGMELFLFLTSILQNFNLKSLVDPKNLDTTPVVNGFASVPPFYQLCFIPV
Chain of Cytochrome P450 1A2 (Homo sapiens) (P05177 whole entry, looked up): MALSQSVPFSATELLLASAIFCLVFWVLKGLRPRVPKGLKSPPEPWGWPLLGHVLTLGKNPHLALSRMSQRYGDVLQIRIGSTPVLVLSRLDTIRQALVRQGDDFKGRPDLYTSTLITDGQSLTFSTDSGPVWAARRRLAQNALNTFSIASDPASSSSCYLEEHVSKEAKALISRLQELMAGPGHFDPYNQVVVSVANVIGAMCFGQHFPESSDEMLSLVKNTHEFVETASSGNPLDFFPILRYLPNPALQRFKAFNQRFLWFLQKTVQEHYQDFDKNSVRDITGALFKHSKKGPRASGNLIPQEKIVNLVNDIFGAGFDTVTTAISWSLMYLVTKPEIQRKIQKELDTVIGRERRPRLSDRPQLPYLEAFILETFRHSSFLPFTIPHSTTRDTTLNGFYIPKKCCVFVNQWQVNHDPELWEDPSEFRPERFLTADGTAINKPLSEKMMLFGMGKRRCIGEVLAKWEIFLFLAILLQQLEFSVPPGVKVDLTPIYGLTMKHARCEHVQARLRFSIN
Chain of Voltage-gated inwardly rectifying potassium channel KCNH2 (Homo sapiens) (Q12809 whole entry, looked up): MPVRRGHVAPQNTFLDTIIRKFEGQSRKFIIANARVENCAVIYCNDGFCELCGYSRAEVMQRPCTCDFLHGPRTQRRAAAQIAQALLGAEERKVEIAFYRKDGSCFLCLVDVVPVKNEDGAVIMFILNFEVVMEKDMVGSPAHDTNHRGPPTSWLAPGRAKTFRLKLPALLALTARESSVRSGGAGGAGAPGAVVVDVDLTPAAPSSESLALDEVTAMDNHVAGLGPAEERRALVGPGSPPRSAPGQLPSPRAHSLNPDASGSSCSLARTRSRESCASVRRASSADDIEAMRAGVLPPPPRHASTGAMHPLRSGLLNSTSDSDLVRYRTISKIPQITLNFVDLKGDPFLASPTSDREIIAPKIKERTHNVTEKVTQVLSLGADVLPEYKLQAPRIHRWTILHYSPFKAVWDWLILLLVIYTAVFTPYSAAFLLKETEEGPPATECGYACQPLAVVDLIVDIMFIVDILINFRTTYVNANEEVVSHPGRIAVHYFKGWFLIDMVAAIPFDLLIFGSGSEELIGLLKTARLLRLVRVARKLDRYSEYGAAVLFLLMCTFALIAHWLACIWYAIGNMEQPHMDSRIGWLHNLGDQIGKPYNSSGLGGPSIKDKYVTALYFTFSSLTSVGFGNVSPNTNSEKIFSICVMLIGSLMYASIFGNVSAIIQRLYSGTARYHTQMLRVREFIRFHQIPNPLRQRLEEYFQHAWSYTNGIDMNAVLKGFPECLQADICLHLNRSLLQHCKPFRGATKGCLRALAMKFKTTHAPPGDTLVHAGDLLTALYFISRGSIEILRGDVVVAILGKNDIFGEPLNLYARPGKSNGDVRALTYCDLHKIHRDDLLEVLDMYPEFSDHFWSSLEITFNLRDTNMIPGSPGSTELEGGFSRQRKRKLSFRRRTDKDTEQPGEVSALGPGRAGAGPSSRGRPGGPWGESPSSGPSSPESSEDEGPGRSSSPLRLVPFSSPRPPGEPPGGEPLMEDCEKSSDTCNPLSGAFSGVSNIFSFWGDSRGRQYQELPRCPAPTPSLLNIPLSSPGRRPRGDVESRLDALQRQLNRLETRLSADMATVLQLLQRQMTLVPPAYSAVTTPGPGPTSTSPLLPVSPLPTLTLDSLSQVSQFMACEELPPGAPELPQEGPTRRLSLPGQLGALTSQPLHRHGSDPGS
Chain of Cytochrome P450 2C19 (Homo sapiens) (P33261 whole entry, looked up): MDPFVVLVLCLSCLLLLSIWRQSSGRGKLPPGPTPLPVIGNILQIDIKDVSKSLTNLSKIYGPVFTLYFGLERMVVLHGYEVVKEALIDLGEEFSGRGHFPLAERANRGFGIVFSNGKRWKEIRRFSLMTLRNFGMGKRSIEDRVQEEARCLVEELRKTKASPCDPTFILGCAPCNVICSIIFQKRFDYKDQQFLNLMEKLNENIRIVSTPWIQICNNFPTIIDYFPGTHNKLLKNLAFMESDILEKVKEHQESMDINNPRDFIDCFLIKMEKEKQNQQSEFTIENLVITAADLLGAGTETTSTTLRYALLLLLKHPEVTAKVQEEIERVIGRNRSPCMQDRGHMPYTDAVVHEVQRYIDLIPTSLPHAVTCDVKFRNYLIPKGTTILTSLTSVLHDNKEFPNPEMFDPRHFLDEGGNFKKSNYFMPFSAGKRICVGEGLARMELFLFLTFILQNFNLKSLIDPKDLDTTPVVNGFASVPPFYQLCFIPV
Chain of Thyrotropin-releasing hormone receptor (Homo sapiens) (P34981 whole entry, looked up): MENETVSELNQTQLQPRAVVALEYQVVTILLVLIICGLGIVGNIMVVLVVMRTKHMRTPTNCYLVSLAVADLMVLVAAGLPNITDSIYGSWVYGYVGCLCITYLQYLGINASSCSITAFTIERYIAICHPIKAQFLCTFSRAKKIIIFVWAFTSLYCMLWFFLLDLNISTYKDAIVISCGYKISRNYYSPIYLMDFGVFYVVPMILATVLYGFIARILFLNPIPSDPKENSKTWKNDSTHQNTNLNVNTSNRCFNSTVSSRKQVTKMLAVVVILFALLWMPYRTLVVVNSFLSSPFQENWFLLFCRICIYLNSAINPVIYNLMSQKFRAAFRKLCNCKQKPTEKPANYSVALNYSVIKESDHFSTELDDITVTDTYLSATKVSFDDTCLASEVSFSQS
Chain of Cytochrome P450 2D6 (Homo sapiens) (P10635 whole entry, looked up): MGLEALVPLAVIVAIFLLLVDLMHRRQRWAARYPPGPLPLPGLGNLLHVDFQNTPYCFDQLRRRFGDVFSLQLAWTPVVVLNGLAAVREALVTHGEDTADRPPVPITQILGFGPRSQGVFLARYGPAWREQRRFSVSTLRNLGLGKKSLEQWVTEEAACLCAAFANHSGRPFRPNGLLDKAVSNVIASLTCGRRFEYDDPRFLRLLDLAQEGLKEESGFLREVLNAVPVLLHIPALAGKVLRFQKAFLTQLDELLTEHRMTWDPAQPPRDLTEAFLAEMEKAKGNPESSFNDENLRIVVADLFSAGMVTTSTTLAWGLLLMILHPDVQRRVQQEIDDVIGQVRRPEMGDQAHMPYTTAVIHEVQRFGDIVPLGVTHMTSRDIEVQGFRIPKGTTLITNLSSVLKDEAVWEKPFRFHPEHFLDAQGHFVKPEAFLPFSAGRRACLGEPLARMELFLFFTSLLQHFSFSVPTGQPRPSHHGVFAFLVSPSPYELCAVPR
Chain of Nuclear receptor subfamily 1 group I member 2 (Homo sapiens) (O75469 whole entry, looked up): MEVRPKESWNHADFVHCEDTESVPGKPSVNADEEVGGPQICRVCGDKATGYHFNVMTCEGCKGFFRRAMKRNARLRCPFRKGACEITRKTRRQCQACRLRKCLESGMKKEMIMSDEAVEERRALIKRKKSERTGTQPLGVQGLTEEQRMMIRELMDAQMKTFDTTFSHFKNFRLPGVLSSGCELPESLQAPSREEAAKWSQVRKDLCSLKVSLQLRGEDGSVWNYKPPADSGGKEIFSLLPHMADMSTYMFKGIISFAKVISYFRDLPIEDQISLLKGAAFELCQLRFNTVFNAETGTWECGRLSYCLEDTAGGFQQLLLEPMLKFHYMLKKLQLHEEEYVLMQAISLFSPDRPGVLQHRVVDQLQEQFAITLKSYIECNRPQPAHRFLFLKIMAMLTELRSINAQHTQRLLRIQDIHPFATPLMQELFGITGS
Chain of Nuclear receptor subfamily 1 group I member 2 (Rattus norvegicus) (Q9R1A7 whole entry, looked up): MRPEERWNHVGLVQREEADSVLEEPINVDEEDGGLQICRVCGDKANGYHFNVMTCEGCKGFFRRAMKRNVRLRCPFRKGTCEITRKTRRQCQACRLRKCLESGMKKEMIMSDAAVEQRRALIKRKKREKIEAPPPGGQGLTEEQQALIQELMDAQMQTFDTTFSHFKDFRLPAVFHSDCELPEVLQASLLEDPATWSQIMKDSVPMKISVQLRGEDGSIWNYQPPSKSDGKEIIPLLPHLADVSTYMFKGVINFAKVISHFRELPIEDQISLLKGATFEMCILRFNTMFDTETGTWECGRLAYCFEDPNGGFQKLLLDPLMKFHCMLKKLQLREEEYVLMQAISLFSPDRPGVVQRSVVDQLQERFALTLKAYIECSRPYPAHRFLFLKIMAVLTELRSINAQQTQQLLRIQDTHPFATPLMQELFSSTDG

With `CCCc1ccc(O)cc1`, the outcome in assay [1], in assay [2], in [3], in assay [4], in assay [5] and in assay [7] was inactive. Further, the Potency entry in assay [6], in [8], in assay [10] and in [11] was “inactive” in each case. Further, the Potency in assay [9] was 44.8 µM (active).
In the case of `CC/C=C\CCOC(=O)c1ccccc1O`, the compound was classed as inactive in assay [1], in assay [2], in assay [3], in [4], in assay [5] and in [7]. In addition, the Potency entry in [6], in [12] and in assay [11] was “inactive” each time. Besides, in [9], the Potency was 31.7 µM (active).
`CC(C)NCC(O)c1ccc2ccccc2c1` (stereo not given): the result in [1], in assay [2], in [3], in [5], in [13] and in assay [7] was inactive. The Potency result in assay [6], in [8], in [15], in assay [16], in assay [17] and in assay [18] was “inactive” each time. The Potency entry in assay [10] and in [11] was “inactive” in each case. The max activation in assay [14] was -0.315%. Further, the Potency in [12] is 2.19 µM (active); in assay [9] it was 15.5 µM (active).
With `CCCCOCC(C)O` (stereo not given), the call in [1], in assay [2], in assay [3], in assay [5] and in [7] was inactive. The Potency entry in assay [6], in assay [8], in assay [12], in assay [17], in [18] and in [9] was “inactive” in each case. Also, the Potency entry in [10] and in assay [11] was “inactive” each time.
`O=C(O)[C@H](O)c1ccccc1`: the compound was called inactive in [1], in assay [2], in assay [3], in assay [19], in assay [5] and in assay [7]. Moreover, the Potency result in assay [6], in assay [8], in assay [15], in assay [16], in [18] and in assay [9] was “inactive” throughout. The Potency result in [10] and in assay [11] was “inactive” in each case. For the same compound, in assay [14], the max activation is -3.01%.
With `C=CCSSCCC`, the outcome in assay [1], in [2], in assay [4], in assay [19], in assay [5] and in assay [13] was inactive. Further, the compound was classed as inactive in assay [7]. Moreover, the Potency result in [6], in assay [8], in assay [17], in [18], in assay [9] and in assay [11] was “inactive” in each case. Moreover, in assay [12], the Potency was 56.2 µM (active).
On to `C=CCCCCCCCC`, for which the compound was classed as inactive in assay [1], in assay [2], in [3], in assay [19], in assay [5] and in [13]. Moreover, the outcome in [7] was inactive. The Potency result in [6], in assay [8], in assay [12] and in [11] was “inactive” throughout.
In the case of `CC1(C)Cc2cccc(N)c2O1`, the result in assay [1], in assay [2], in assay [3], in assay [19], in assay [5] and in assay [13] was inactive. Besides, the compound was called inactive in [7]. Further, the Potency entry in assay [6] was “inactive”. Besides, the Potency is 34.4 µM (active) in [8], 17.8 µM (active) in [17], 11.2 µM (active) in assay [18] and 7.96 µM (active) in assay [11].
For `COc1nc(N)nc2nc[nH]c12`, the compound was classed as inactive in [1], in assay [2], in assay [3], in assay [19], in assay [5] and in assay [13]. In addition, the compound was classed as inactive in [7]. In addition, the Potency entry in assay [6], in assay [8], in [18] and in assay [10] was “inactive” throughout. Also, the Potency in assay [12] is 10 µM (active); in [9] it was 17.9 µM (active).
As to `CCCCSCCCC`, the call in assay [1], in assay [2], in assay [4], in assay [19], in assay [5] and in assay [13] was inactive. In [7], the result was inactive. The Potency result in assay [6], in assay [8], in assay [12], in [9], in assay [10] and in [11] was “inactive” in each case. Moreover, the values for the Potency in [17] and in [18] were 79.6 µM (active) and 63.3 µM (active), respectively.
For `CO[C@@]1(NC(=O)Cc2cccs2)C(=O)N2C(C(=O)O)=C(COC(N)=O)CS[C@@H]21`, the outcome in [1], in [2], in assay [3], in [19], in assay [5] and in assay [13] was inactive. Besides, the compound was called inactive in assay [7]. The Potency entry in assay [6], in assay [8], in [12], in assay [18], in assay [9] and in [10] was “inactive” throughout. The Potency entry in [11] is “inactive”.
